# Assay results published in PubChem BioAssay (NCI).
# This is part of a sample that, as a whole, favours compounds with a hit. Of some 83,000 tested, about 20% had one in any assay.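 Assay: single dose, 48 h. Readout: percent growth (0 = no net growth; negative = cell death). Active: <10.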 Values without a mark were called inactive. Active and inactive are the calls of the source.
# Test system: T-47D breast
# Experiment: NCI-60 one-dose screen, 48 h (100 = growth as untreated, 0 = no growth, -100 = all killed)
# Conditions: 10 µM unless noted
row,SMILES,growth
1,N#C/C(=C\c1ccc(-c2ccc(Br)cc2)o1)c1nc(-c2cccs2)cs1,40%
2,Cc1cc(C=O)c(C)c2c1[nH]c1ccccc12,101%
3,CCCCC[C@H]1C/C=C2/C(=O)C=C[C@@H]2C/C=C\CCCC(=O)O[C@@H](CCCCC)C/C=C2/C(=O)C=C[C@@H]2C/C=C\CCCC(=O)O1,-74.8% (active)
4,Cn1nc(-c2ccccc2)c2c(-c3ccccc3)onc2c1=O,26.8%
5,CCN1CCN(C(=O)[C@]23CCC(C)(C)C[C@@H]2C2=CC[C@@H]4[C@@]5(C)C/C(=C/c6cccnc6)C(=O)C(C)(C)[C@@H]5CC[C@@]4(C)[C@]2(C)CC3)CC1,20.1%
6,COc1ccc2c(c1)c(-c1nc(-c3cn(C)c4ncccc34)cs1)cn2CCN,-0.878% (active)
7,Cc1oc(-c2ccccc2Cl)cc1C(=O)Nc1ccc(S(N)(=O)=O)cc1,83.2%
8,Cn1c(/C(C#N)=C/c2ccc3ccccc3c2)cc2ccccc21,73.4%
9,CCSc1ncnc2c1ncn2C1OC(CO)C(O)C1O (stereo not drawn),29.1%
10,CCCCN1CCCCn2c1nc1c2c(=O)n(C)c(=O)n1C,107%
11,CC(C)(C)c1cc(-n2c(-c3ccc(Cl)cc3)nc3cc(C(=O)Nc4ccc(Cl)cc4)ccc32)n[nH]1,25.2%
12,NC(=O)NCC1CCCCC1,97.7%
13,CC(=O)N1N=C(c2ccc(C)cc2)CC1c1ccc(Oc2ccc(Br)cc2)cc1 (stereo not drawn),60.6%
14,O=C(/C=C/c1cccc2ccccc12)Nc1ncc(Cc2ccccc2)s1,16%
15,COc1ccc2c(c1)C(Br)=C(CCO)C2c1ccccc1 (stereo not drawn),54.3%
16,C=C1C(=O)O[C@H]2[C@H]1CC/C(Cn1cc(-c3ccc(F)cc3)nn1)=C\CC[C@@]1(C)O[C@@H]21,-48.1% (active)
17,OCC1OC(n2cnc3c(Cl)ncnc32)CC1O (stereo not drawn),92.1%
18,Cn1cc(-c2csc(-c3cn(CCN)c4ccccc34)n2)c2cccnc21,20%
19,COc1cc(/C=C2\C(=O)N(CC(O)COc3cc(O)c4c(=O)cc(-c5ccccc5)oc4c3)c3ccccc32)cc(OC)c1O (stereo not drawn),58.2%
20,C=C(C)[C@@H]1CC[C@]2(C(=O)O)CC[C@]3(C)[C@H](CC[C@@H]4[C@@]5(C)C/C(=C/c6ccc(OC)cc6)C(=O)C(C)(C)[C@@H]5CC[C@]43C)[C@@H]12,13.3%

row,SMILES,growth
1,O=C1c2cccc3cccc(c23)C(=O)N1CC#Cc1ccc2c3c(cccc13)C(=O)N(CCO)C2=O,98.2%
2,CN1CCN(CCOc2ccc(-c3cnc4c(-c5ccccc5F)cnn4c3)cc2)CC1,23%
3,CCN(CC)CCCCCCNc1ccnc2cc(Cl)ccc12,91%
4,C/C(Cc1ccc(Cl)cc1)=C(/c1ccc(Cl)cc1)c1ccc(OCCN2CCCC2)cc1,66.3%
5,Cc1ccc(N(CC(=O)Nc2ccc(S(=O)(=O)N3CCC(N4CCCC4)CC3)cc2)S(=O)(=O)c2ccc(Cl)cc2)cc1,-37.2% (active)
6,Cn1cc(-c2csc(-c3c[nH]c4ccccc34)n2)c2cccnc21,27.2%
7,C(=C\c1c[nH]c2ccccc12)/c1ccc2ccccc2n1,68.4%
8,COc1cccc(-c2nn(-c3ccccc3)cc2-c2ccnc(NCCCNS(=O)(=O)c3ccc(Cl)cc3)c2)c1,14.2%
9,Cc1ccncc1C(=O)O,107%
10,Cc1cccc(C)c1NC(=O)CSC(=S)N1CCN(CCOCCO)CC1,103%
11,Cc1cc(Cl)nc(N(CCNc2ccnc3cc(Cl)ccc23)Cc2ccco2)n1,-14.7% (active)
12,COC(=O)[C@]12CC[C@@H](C)[C@H](C)[C@@H]1C1=CC[C@@H]3[C@@]4(C)C[C@@H](O)[C@H](O)[C@@](C)(CO)C4=CC[C@@]3(C)[C@]1(C)CC2,-26.5% (active)
13,Fc1ccc2nc(-c3cc(-c4ccc5c(c4)OCO5)n[nH]3)[nH]c2c1,50.4%
14,COc1cc2[nH]c(C(=O)c3cc(OC)c(OC)c(OC)c3)c(N)c2cc1C#CCO,56%
15,COc1ccc(-c2cc(-c3cccs3)n(N=O)c(=O)c2C#N)cc1,97.4%
16,Cc1ccc(Sc2sc(-c3ccccc3)nc2[P+](c2ccccc2)(c2ccccc2)c2ccccc2)cc1,-9.83% (active)
17,NS(=O)(=O)c1ccc(CCNC(=O)/C=C/c2ccc(Cl)cc2)cc1,90.7%
18,Cc1cc2nc3c4cc(Cl)ccc4n(CCN(C)C)c3nc2cc1C,30.5%
19,Cc1ccc(S(=O)(=O)Nc2ccc(-c3cc(-c4cccc(F)c4)c(C#N)c(N)n3)cc2)cc1,-27.2% (active)

# Test system: BT-549 breast
# Experiment: as above
# Conditions: 10 µM unless noted
row,SMILES,growth
1,N#C/C(=C\c1ccc(-c2ccc(Br)cc2)o1)c1nc(-c2cccs2)cs1,96.8%
2,Cc1cc(C=O)c(C)c2c1[nH]c1ccccc12,89%
3,CCCCC[C@H]1C/C=C2/C(=O)C=C[C@@H]2C/C=C\CCCC(=O)O[C@@H](CCCCC)C/C=C2/C(=O)C=C[C@@H]2C/C=C\CCCC(=O)O1,-72.9% (active)
4,Cn1nc(-c2ccccc2)c2c(-c3ccccc3)onc2c1=O,47.4%
5,CCN1CCN(C(=O)[C@]23CCC(C)(C)C[C@@H]2C2=CC[C@@H]4[C@@]5(C)C/C(=C/c6cccnc6)C(=O)C(C)(C)[C@@H]5CC[C@@]4(C)[C@]2(C)CC3)CC1,25.7%
6,COc1ccc2c(c1)c(-c1nc(-c3cn(C)c4ncccc34)cs1)cn2CCN,96.9%
7,Cc1oc(-c2ccccc2Cl)cc1C(=O)Nc1ccc(S(N)(=O)=O)cc1,104%
8,Cn1c(/C(C#N)=C/c2ccc3ccccc3c2)cc2ccccc21,-16.6% (active)
9,CCSc1ncnc2c1ncn2C1OC(CO)C(O)C1O (stereo not drawn),49%
10,CCCCN1CCCCn2c1nc1c2c(=O)n(C)c(=O)n1C,108%
11,CC(C)(C)c1cc(-n2c(-c3ccc(Cl)cc3)nc3cc(C(=O)Nc4ccc(Cl)cc4)ccc32)n[nH]1,58.7%
12,NC(=O)NCC1CCCCC1,104%
13,CC(=O)N1N=C(c2ccc(C)cc2)CC1c1ccc(Oc2ccc(Br)cc2)cc1 (stereo not drawn),89.3%
14,O=C(/C=C/c1cccc2ccccc12)Nc1ncc(Cc2ccccc2)s1,24.8%
15,COc1ccc2c(c1)C(Br)=C(CCO)C2c1ccccc1 (stereo not drawn),87.7%
16,C=C1C(=O)O[C@H]2[C@H]1CC/C(Cn1cc(-c3ccc(F)cc3)nn1)=C\CC[C@@]1(C)O[C@@H]21,43.5%
17,OCC1OC(n2cnc3c(Cl)ncnc32)CC1O (stereo not drawn),114%
18,Cn1cc(-c2csc(-c3cn(CCN)c4ccccc34)n2)c2cccnc21,59.6%
19,COc1cc(/C=C2\C(=O)N(CC(O)COc3cc(O)c4c(=O)cc(-c5ccccc5)oc4c3)c3ccccc32)cc(OC)c1O (stereo not drawn),96.7%
20,C=C(C)[C@@H]1CC[C@]2(C(=O)O)CC[C@]3(C)[C@H](CC[C@@H]4[C@@]5(C)C/C(=C/c6ccc(OC)cc6)C(=O)C(C)(C)[C@@H]5CC[C@]43C)[C@@H]12,26.2%

row,SMILES,growth
1,O=C1c2cccc3cccc(c23)C(=O)N1CC#Cc1ccc2c3c(cccc13)C(=O)N(CCO)C2=O,86.4%
2,CN1CCN(CCOc2ccc(-c3cnc4c(-c5ccccc5F)cnn4c3)cc2)CC1,69.9%
3,CCN(CC)CCCCCCNc1ccnc2cc(Cl)ccc12,86.3%
4,C/C(Cc1ccc(Cl)cc1)=C(/c1ccc(Cl)cc1)c1ccc(OCCN2CCCC2)cc1,99.2%
5,Cc1ccc(N(CC(=O)Nc2ccc(S(=O)(=O)N3CCC(N4CCCC4)CC3)cc2)S(=O)(=O)c2ccc(Cl)cc2)cc1,74.1%
6,Cn1cc(-c2csc(-c3c[nH]c4ccccc34)n2)c2cccnc21,49.6%
7,C(=C\c1c[nH]c2ccccc12)/c1ccc2ccccc2n1,68.8%
8,COc1cccc(-c2nn(-c3ccccc3)cc2-c2ccnc(NCCCNS(=O)(=O)c3ccc(Cl)cc3)c2)c1,58.1%
9,Cc1ccncc1C(=O)O,99.8%
10,Cc1cccc(C)c1NC(=O)CSC(=S)N1CCN(CCOCCO)CC1,102%
11,Cc1cc(Cl)nc(N(CCNc2ccnc3cc(Cl)ccc23)Cc2ccco2)n1,54.7%
12,COC(=O)[C@]12CC[C@@H](C)[C@H](C)[C@@H]1C1=CC[C@@H]3[C@@]4(C)C[C@@H](O)[C@H](O)[C@@](C)(CO)C4=CC[C@@]3(C)[C@]1(C)CC2,-80.2% (active)
13,Fc1ccc2nc(-c3cc(-c4ccc5c(c4)OCO5)n[nH]3)[nH]c2c1,27.5%
14,COc1cc2[nH]c(C(=O)c3cc(OC)c(OC)c(OC)c3)c(N)c2cc1C#CCO,54%
15,COc1ccc(-c2cc(-c3cccs3)n(N=O)c(=O)c2C#N)cc1,104%
16,Cc1ccc(Sc2sc(-c3ccccc3)nc2[P+](c2ccccc2)(c2ccccc2)c2ccccc2)cc1,-15.4% (active)
17,NS(=O)(=O)c1ccc(CCNC(=O)/C=C/c2ccc(Cl)cc2)cc1,108%
18,Cc1cc2nc3c4cc(Cl)ccc4n(CCN(C)C)c3nc2cc1C,53.6%
19,Cc1ccc(S(=O)(=O)Nc2ccc(-c3cc(-c4cccc(F)c4)c(C#N)c(N)n3)cc2)cc1,7.45% (active)
